Assay outcomes deposited in PubChem BioAssay by University of Kansas High Throughput Screening Laboratory.
The list is not random: actives were taken first. Their share in the collection is about 3.5%.
Pf apPOL block – Pf-apPOL DNA polymerase inhibition | actives 0.25% (n = 210,000) | Recombinant Pf-apPOL, molecular beacon fluorescence, 1.5 h | inhibition, % at 10 µM
mHTT-CaM PPI inh – inhibitors of human mutant huntingtin-calmodulin interaction | actives 3.6% (n = 190,000) | AlphaScreen His-mHTT/GST-CaM binding, luminescence | AID 1671202 | inhibition, % at 15 µM | P42858
Each line names hits and unclear results; the compound was inactive in the other large screens. Cut-off read from the data, not from the text of the source: active = inhibition above about 50%; inactive = the rest.

CC(=O)NC(c1ccccc1Cl)c1cc([N+](=O)[O-])c2cccnc2c1O (stereo unspecified)	mHTT-CaM PPI inh 100
O=C(Nc1c(C(=O)NCc2cccnc2)cnn1-c1ccccc1)c1ccc(F)cc1	none
COCCn1cc2c3c(cccc31)CN(C(=O)Cc1ccccc1Cl)CC2	mHTT-CaM PPI inh 71
CC(=O)N(C1=C(N2CCCC2)C(=O)c2ccccc2C1=O)c1cccc(Cl)c1	mHTT-CaM PPI inh 100.3
Cc1cccc(-c2noc(-c3ccc(NCc4ccc(C)o4)nc3)n2)c1	none
Cc1ccc(-n2nc3c(c2NC(=O)/C=C/c2ccccc2)CSC3)c(C)c1	none
COc1ccc(Br)cc1C1Nc2ccc(F)cc2C2C=CCC21 (stereo unspecified)	mHTT-CaM PPI inh 73
O=[N+]([O-])c1cccc(C2Nc3c(cccc3[N+](=O)[O-])C3C=CCC32)c1 (stereo unspecified)	mHTT-CaM PPI inh 72
CCCC1Nc2c(C(=O)O)ccc([N+](=O)[O-])c2C2C=CCC12 (stereo unspecified)	none
OCCNc1nc(NCc2ccc3c(c2)OCO3)nc2c1cnn2-c1ccc(F)cc1	mHTT-CaM PPI inh 67.0
O=C(Cc1csc(NC(=O)c2cnccn2)n1)Nc1nc(-c2cccnc2)cs1	Pf apPOL block 55.0, mHTT-CaM PPI inh 99.5
COc1cc(/C=C2\C(=O)ON=C2C)cc(Cl)c1OCc1ccccc1	mHTT-CaM PPI inh 91.0
CC[C@@H]1C(=O)[C@H](Cc2ccccc2)[C@H]2CCCC(=O)N3CC[C@@H]1[C@@H]23	none
COCCn1cc2c3c(cccc31)CN(C(=O)Cc1c(F)cccc1Cl)CC2	none
O=C(c1c[nH]c2ccccc12)N1CCC2(CC1)NC(=O)N(Cc1ccccc1)C2=O	mHTT-CaM PPI inh 62
Oc1oc(-c2ccccc2)nc1C=Nc1ccc(Br)cc1	none
c1ccc(CN2CCc3nc(Nc4ccc5c(c4)OCCO5)ncc3C2)cc1	none
COCc1cc(CN2CCCC2)c(O)c2ncccc12	mHTT-CaM PPI inh 100
CCn1c(CCNC(=O)c2ccc(C)cc2)nc2c(C)cccc2c1=O	none
CNC(=O)c1cc(Nc2nnc(-c3ccc(OC)cc3)c3ccccc23)ccc1OC	none
CCc1cc(-c2[nH]ncc2-c2ccc([N+](=O)[O-])cc2)c(O)cc1OC	mHTT-CaM PPI inh 95.0
C=CCOC1CCCCO1 (stereo unspecified)	none (no result: Pf apPOL block)
NS(=O)(=O)c1ccc(CNC2CC(=O)N(c3ccc(C(=O)O)cc3)C2=O)cc1 (stereo unspecified)	none
C=CCNC(=O)c1c[nH]c2ccc(S(=O)(=O)N(C)c3ccc(Cl)cc3F)cc2c1=O	none
O=C(c1ccccc1)c1ccc(OCCCN2CCOCC2)cc1	none
CCn1c(-c2cc(NC(=O)C3CCC3)n[nH]2)cc2ccccc21	none
CCn1c(N2CCC(C(=O)NCc3ccc4c(c3)OCO4)CC2)cc(=O)n(C)c1=O	none
COc1ccc(C2=NN3C(C2)c2cccc(OC)c2OC32CCCCC2)cc1 (stereo unspecified)	none
O=C(NC1CCN(C(=O)c2ccccc2)C1)c1ccccc1 (stereo unspecified)	none
CC(=O)C1=C(C)NC(SCC(=O)c2cc(Cl)ccc2Cl)=C(C#N)C1c1ccco1 (stereo unspecified)	none
CCc1ccccc1N(CC(=O)N1CCCC1)S(=O)(=O)c1ccccc1	none
Cc1ccc(N2CC(C(=O)NCc3ccccc3)CC2=O)cc1 (stereo unspecified)	none
Cc1cc(C)c(C(=O)N2CCC(CC(=O)NC3CCCCCC3)CC2)[nH]1	none
CCc1nc(NCC(C)C)c2c(C)nn(-c3ccc(F)cc3)c2n1	none
CCOC(=O)C1CCN(c2nc(-c3ccc(C)cc3)nnc2C)CC1	none
CC1=NN(C(=O)c2cccc([N+](=O)[O-])c2)C(O)(c2ccc(Cl)cc2)C1 (stereo unspecified)	mHTT-CaM PPI inh 59
CC(C)c1noc(C2CCCN2Cc2ccccn2)n1 (stereo unspecified)	mHTT-CaM PPI inh 57
N#CC1=C(N)Oc2n[nH]c(-c3ccc(Cl)cc3)c2C1c1ccc(F)cc1 (stereo unspecified)	none
Cc1cc2[nH]c(C(=O)Nc3cccc(Cl)c3C)c(CN3CCOCC3)c2s1	none
O=C1OC(c2ccccc2F)=N/C1=C/c1coc2ccccc2c1=O	none
Cc1ccc(S(=O)(=O)N2CCC(=O)N([C@H](COCc3cccc(Cl)c3)C(C)C)CC2)cc1	none
O=C1C2C3C=CC(O3)C2C(=O)N1c1cc(C(F)(F)F)ccc1Cl (stereo unspecified)	none
O=C(Nc1c2c(nn1-c1ccc(Oc3ccccc3)cc1)CSC2)c1ccco1	mHTT-CaM PPI inh 96.0
CCn1ccc(C(=O)N2CC(c3nc(C)no3)C3(CCN(C)CC3)C2)n1 (stereo unspecified)	none
Cn1ccc2c(-c3ccc4[nH]ccc4c3)cc3c(c21)C1CCC3O1 (stereo unspecified)	mHTT-CaM PPI inh 56
CN(C)c1cccc(C(=O)NC2CCCC2)c1	none
COc1ccc(CCCC(=O)Nc2cccc([N+](=O)[O-])c2)cc1	none
Cc1ccc(NC(=O)N2CC3CCCN3c3ccccc32)c(C)c1 (stereo unspecified)	mHTT-CaM PPI inh 67
CC(C)NC(=O)Cn1cccc1-c1nc(-c2ccccc2)cs1	none
